# Data published in the supplement of paper PMC10338343.
# ± gives the standard deviation.
# System: MILI (PIWIL2) piRISC loaded with piRNA #1 (26 nt)
# Assay: pre-steady-state target cleavage rate (min^-1); guide: piRNA #1 5'p-UGAGGUAGUAGGUUGUAUAGUAUCCA; MIWI and MILI are mouse PIWI proteins and EfPiwi is from a freshwater sponge; tags in brackets are library labels; higher = faster piRNA-guided slicing of the target
# Details: auxiliary factor: 500 nM mouse GTSF1
# Procedure, shortened: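 The method was Cleave-'n-Seq, in which uncleaved targets from a transcribed, DNA-blocked target RNA library were sequenced after exposure to active affinity-purified piRISC carrying one synthetic guide, with or without GTSF1 partner protein. Reactions contained 0.1 nM library, 1 nM piRISC and, where present, 500 nM GTSF1 in HEPES–potassium acetate buffer at 33 °C for 0–8 or 0–960 min. Reads were normalised to depth and to weakly complementary targets, three trials were pooled, and k3 was capped at 0.0001 min^-1. The pre-steady-state cleavage rate came from a burst-and-steady-state fit.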
row,Sequence,pre-steady-state target cleavage rate
1,GGAGAGGAUAGUAUUCAACCUACUACCUCA,0.0731 ± 0.011
2,GGAGACCAUACUAAACAUCCUACUACCUCA,0.272 ± 0.022
3,GGAGACCUAUCAAUACAACCUACUUCCUCA,0.0355 ± 0.0087
4,GGAGACCUUAGUAUAGAACCUACUACCUCA,0.0876 ± 0.013
5,GGAGACCAUACUAAACAACCUACUACGUCA,0.0881 ± 0.014
6,GGAGACCUUACUUUAGAACCUACUACCUCA,0.13 ± 0.01
7,GGAGACCUAUCUUUACAACCUACUUCCUCA,0.0374 ± 0.0094
8,GGAGACGAUACUAUACAACCUACUAGCACA,0.00848 ± 0.0055
9,GGAGACCUUACUAUACAUCCUACUUCCUCA,0.183 ± 0.031
10,GGAGACCAUACUAUACUUGCUACUACCUCA,0.0454 ± 0.0044
11,GGAGACCUUAGUAUACAACGUACUACCUCA,0.0124 ± 0.0037
12,GGAGACCUAUGUAUACAACCUACGUACCUCA,0.0295 ± 0.0083
13,GGAGACCUAUGUAUCACAACCUACUACCUCA,0.0102 ± 0.003
14,GGAGACCUAUCUUUACAACGUACUACCUCA,0.00834 ± 0.002
15,GGAGACCUAUGAAUACAACCUACUAUCUCA,0.00527 ± 0.0017
16,GGAGACCUUACUAAAGAACCUACUACCUCA,0.105 ± 0.011
17,GGAGACCUUACUAUACAACCUACUUGCUCA,0.098 ± 0.021
18,GGAGACCUAUCUAUACAACCUACAUACCUCA,0.113 ± 0.015
19,GGAGACCUAUCUAUACAACCUACUACUCA,0.0936 ± 0.013
20,GGAGUGGAUACUAUACAACGUAGUACCUCA,0.0167 ± 0.0028

row,Sequence,pre-steady-state target cleavage rate
1,GGAGACCUUACUAUACAACCUACUACGCUCA,0.256 ± 0.019
2,GGAGACCUUACUAUACAACCUACAUCCUCA,0.0472 ± 0.0095
3,GGAGACCUUUCUAUACAACCUUCUACCUCA,0.00706 ± 0.003
4,GGAGACCUAUGAUAUCAUCCUACAACCUCA,0.00348 ± 0.003
5,GGAGACCUAACAAUACAACCUACAACCUCA,0.0691 ± 0.019
6,GGAGACCAUACUAUUCAACCUAGUACCUCA,0.0559 ± 0.011
7,GGAGACCUAUGUAUACAACCUACUUGCUCA,0.0104 ± 0.0037
8,GGAGACCAUACUAUACAACCUCUACCUCA,0.00997 ± 0.0029
9,GGAGACCUAUGUAUACAACCUACAAGCUCA,0.0033 ± 0.0026
10,GGAGACCUAUGAUUACAACCUAUCUACCUCA,0.00755 ± 0.003
11,GGAGACCUAUGAAUACAACCUACUAACCUCA,0.0105 ± 0.0027
12,GGAGACCAUACUAUACAACGUACUACGUCA,0.0148 ± 0.0053
13,GGAGACCUAAGUAUACUACCUACUACCUCA,0.0377 ± 0.0069
14,GGAGACCUAUGAAUACUACCUACUACGUCA,0.00344 ± 0.0026
15,GGAGACCUAACUUAUACAACCUACUACCUCA,0.0771 ± 0.019
16,GGAGACCUAUCUAUACAACCUACGUACCUCA,0.0605 ± 0.012
17,GGAGACCUAAGUAUACAACCUUCUACCUCA,0.00652 ± 0.0032
18,GGAGACCUAUGAAGACAACCUACUACCUCA,0.00824 ± 0.0032
19,GGAGACGAUACUAUACAAGCUACUACCUCA,0.269 ± 0.016
20,GGAGACCUAUCUAAACAAGCUACUACCUCA,0.176 ± 0.019
